Compound activity (PubChem BioAssay)
KLF5 inh: inhibitors of KLF5 expression; DLD-1 KLF5 promoter-luciferase reporter, luminescence; inhibition, % at 5 µM; actives 0.23% (n = 290,000); AID 1700;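 active means inhibition above a per-plate limit of that plate's mean compound inhibition plus 3 SD, cut at about 60% in these data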;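 further: higher means less KLF5 promoter-driven luciferase light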
IEC-6 tox: IEC-6 cytotoxicity, counter-screen for KLF5 inhibitors | luminescence viability | inhibition, % at 5 µM | actives 0.78% (n = 290,000) | AID 1825; in the data active means inhibition above about 22%
aSyn UTR inh: MLPCN primary screen, SNCA 5' untranslated region. alpha-synuclein 5'UTR reporter, inhibitor activity. inhibition, % (tested at 7.5 µM). actives 0.82% (n = 300,000). AID 1813; in the data active means inhibition above about 60%;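 further: H4 neuroglioblastoma cells stably carrying SNCA 5'UTR luciferase fusion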
APP transl inh: APP translation inhibition; actives 0.82% (n = 190,000); inhibition, % at 2 µM; SH-SY5Y APP 5'UTR-luciferase reporter, luminescence;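 active means inhibition above a set limit, derived from the sample mean plus 3 SD, cut at about 45% in these data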
BaF3 tox: parental Ba/F3 viability inhibition as JAK2V617F counter-screen. CellTiter-Glo ATP luminescence. inhibition, % at 5.6 µM. actives 1.1% (n = 220,000);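 active means inhibition above a per-campaign cutoff, the mean inhibition of all tested compounds plus 3 SD, cut at about 27% in these data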
Ba/F3 V617F tox: lowers viability of Ba/F3 cells expressing EpoR and JAK2V617F | ATP luminescence | inhibition, % at 5.6 µM | actives 1.1% (n = 220,000) | AID 1446;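 active means inhibition above the campaign mean plus 3 SD over all tested compounds, cut at about 24% in these data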;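 further: cytokine-independent growth of Ba/F3 cells driven by EpoR plus mutant JAK2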
A number is an active result; i = inactive; ? = inconclusive; nt = not tested or not shown. The list is not random: actives were taken first. Their share in the collection is about 2.2%.

SMILES | KLF5 inh | IEC-6 tox | aSyn UTR inh | APP transl inh | BaF3 tox | Ba/F3 V617F tox
O=C(Nc1cccc(C(F)(F)F)c1)Oc1ccc(Cl)c2cccnc12 | i | i | 75.1 | nt | i | i
Cc1ccc2c(c1)-c1nc3ccccc3cc1C2=NC1CCCCC1 | i | i | nt | i | i | i
CC(C)(C)c1ccc(Cn2c(=N)n(CC(O)c3ccco3)c3ccccc32)cc1 (stereo unspecified) | i | i | 101.2 | i | i | i
CCOc1cccc(-c2c(C(=O)N/N=C(\C)c3ccccn3)nnn2-c2nonc2N)c1 | i | 52 | 90 | nt | nt | nt
CCO[C@@H]1OC(C(=O)N2CCCCCCC2)=C[C@H](C2CCCCC2)[C@H]1CCCO | i | i | i | i | i | i
c1ccc(CNc2nc(NCc3ccccc3)c3ccccc3n2)cc1 | i | i | 106 | nt | i | i
Cc1cc(-n2c(C)cc(C(=O)COc3ccccc3[N+](=O)[O-])c2C)no1 | i | i | i | i | i | i
CN1CCN(C2Cc3ccccc3Sc3cc(C(F)(F)F)ccc32)CC1 (stereo unspecified) | nt | nt | i | nt | nt | nt
Cn1cc(C(=O)N/N=C/c2c(O)ccc3ccccc23)ccc1=O | i | i | 96 | 50 | i | i
COc1cccc(/C=N/NC(=O)c2cc3c(OC)cccc3[nH]2)c1OC | i | i | i | i | i | i
Cc1ccc(C[n+]2cccc(-c3ccccc3)c2)c(C)c1 | i | i | i | i | 69.2 | 76.8
Cn1c(=O)[nH]c(=O)c2c1nc(NC1CCCC1)n2Cc1ccccc1 | i | i | i | nt | nt | nt
O=S1(=O)CCC(NC(=S)NC2CCS(=O)(=O)C2)C1 (stereo unspecified) | i | i | i | i | 39.4 | 52.0
Cc1ccc(NC2=C(Cl)C(=O)OC2OC(C)C)c(C)c1 (stereo unspecified) | i | i | 69 | i | i | i
COc1ccc(C(=O)Oc2c(CN3CCOCC3)cc(Cl)c3cccnc23)cc1 | i | i | i | i | i | i
COc1ccc(C2=Nn3c(nnc3-c3ccncc3)SC2)cc1OC | i | i | 71.8 | i | i | i
CCc1c(C)nc2ncnn2c1NCCc1ccc(Cl)cc1 | i | i | i | i | 38.6 | i
Nc1nc(-c2ccco2)nn1S(=O)(=O)c1ccc(Cl)cc1 | i | i | i | i | i | i
Cc1nn(-c2ccccc2Cl)c(Cl)c1/C=N/Nc1nc2ccccc2s1 | i | i | 69 | i | i | i
CCOC(=O)c1sc(NC(=O)Nc2cccc(Cl)c2)cc1C | i | i | i | i | 43 | i
CCOc1ccccc1NC(=O)C(=O)N/N=C/c1cc(Br)ccc1O | i | i | i | 59 | i | i
O=C(NNC(=O)C(c1ccccc1)c1ccccc1)c1ccccn1 | i | 54.9 | 72.2 | 55.2 | i | i
Cc1ccc(-c2c[n+](CC(=O)c3ccc(Br)cc3)c3n2CCCCC3)cc1 | i | i | i | i | 69.4 | 77.3
O=C(N/N=C/c1cccnc1)c1ccc([N+](=O)[O-])cc1 | i | i | i | i | i | i
O=C(NCCN1CCOCC1)NC1(C(F)(F)F)Oc2ccccc2O1 | i | i | i | i | i | i
SMILES | KLF5 inh | IEC-6 tox | aSyn UTR inh | APP transl inh | BaF3 tox | Ba/F3 V617F tox
COc1ccc(NC2CCCN(C(=O)c3ccccc3C(F)(F)F)C2)cc1 (stereo unspecified) | i | i | i | nt | nt | nt
COc1c(Cl)cnn(-c2ccc(C)cc2)c1=O | i | i | i | i | i | i
CC(=O)c1cccc(NC(=O)c2ccc([N+](=O)[O-])o2)c1 | nt | nt | i | nt | nt | nt
O=C(O)c1cc2ccccc2cc1Nc1ccccc1 | i | i | i | nt | i | i
O=C(NCCCCc1ccccc1)c1ccccc1 | i | i | i | i | i | i
CSc1ccccc1NC(=O)CN(C)C(=O)Cc1c(F)cccc1Cl | i | i | i | nt | nt | nt
c1ccc2[nH]c(-c3ccc4c(c3)OCO4)nc2c1 | nt | nt | 78.5 | nt | nt | nt
COc1ccc(Cl)cc1NC(=O)CSc1nc(=O)n(CCN(C)C)c2c1CCCC2 | nt | nt | i | nt | nt | nt
CC(=O)Nc1ccc2nc3c(=O)n(C)c(=O)n(C)c3nc2c1 | i | i | i | nt | i | i
Cc1ccc(C(=O)Nc2cccc(C(F)(F)F)c2)cc1NC(=O)c1nccnc1N | nt | nt | 78 | nt | nt | nt
Cc1ccc2c(c1)S/C(=C\c1cccc[n+]1C)N2CCO | i | i | i | nt | nt | nt
CCCNC(=O)NS(=O)(=O)c1ccc(Cl)cc1 | i | i | i | i | i | i
CC(C)[C@H](NC(=O)CCCn1nnc2ccccc2c1=O)C(=O)O | i | i | i | nt | i | i
O=C(N/N=C\c1c(O)ccc2ccccc12)c1ccc(O)cc1 | i | i | 75 | nt | nt | nt
CN(C)c1ccc(-c2noc(-c3ccccc3O)n2)cc1 | i | i | 71 | i | i | i
O=C(Nc1ccc2c(c1)OCCO2)c1cccc2nc3ccccc3nc12 | i | i | ? | 46 | i | i
COc1ccc(/C=C2\CN(Cc3ccccc3)C/C(=C\c3ccc(OC)cc3OC)C2=O)c(OC)c1 | i | i | i | i | i | i
Cc1nc(Nc2nc3c(c(=O)[nH]2)CCC3)nc2ccccc12 | nt | nt | 125.6 | nt | nt | nt
COc1cc(Br)cc(/C=N/NC(=O)Cc2ccc(C(F)(F)F)cc2[N+](=O)[O-])c1O | i | i | 67.5 | i | i | i
CCOc1cc2c(cc1/C=C/c1noc(C)c1[N+](=O)[O-])OC(C)C2 (stereo unspecified) | i | i | i | nt | nt | nt
COc1ccc2nc(SCC(=O)NCC(F)(F)F)[nH]c2c1 | i | i | i | i | i | i
Cc1ccc(-c2ccnc3nc(-n4cccc4)nn23)o1 | i | i | i | i | i | i
CCOC(=O)N1CCN(Cc2nc3cc(NC(=O)CC)ccc3n2C)CC1 | i | i | i | nt | nt | nt
Cc1cc(C(=O)Cn2nnc3ccccc3c2=O)c(C)n1-c1ccccc1F | i | i | ? | i | 52 | 46
Cc1ccc(F)cc1NC(=O)C1CC(=O)N(CCc2ccccc2)C1 (stereo unspecified) | i | i | i | i | i | i
SMILES | KLF5 inh | IEC-6 tox | aSyn UTR inh | APP transl inh | BaF3 tox | Ba/F3 V617F tox
Cc1ccc(-c2nc(NC(=O)c3nn(C)cc3[N+](=O)[O-])sc2C)cc1C | i | i | i | 95.8 | 85.2 | 91.9
Cc1cc(C)c2cc(C#N)c(N3CCCN(C(=S)NCCCN(C)C)CC3)nc2c1 | i | i | 96 | nt | nt | nt
Cc1cc([N+](=O)[O-])ccc1NC(=O)CSc1nncn1-c1cccnc1 | i | i | i | nt | nt | nt
CC(=O)N1c2ccc(S(=O)(=O)N3CCCC3C(=O)NCc3ccccc3Cl)cc2CC1C (stereo unspecified) | i | i | i | nt | nt | nt
CCCCc1ccc(-c2ccc(Br)cc2O)nc1 | i | i | i | i | i | i
COc1ccc(-c2cc(C(=O)N3CCN(c4cccc(C)c4C)CC3)c3ccccc3n2)cc1OC | nt | nt | i | nt | nt | nt
COc1ccc(S(=O)(=O)N2c3ccc(F)cc3CCC2C)cc1 (stereo unspecified) | nt | nt | 112.2 | nt | nt | nt
CC(=O)c1c(C)[nH]c(C(=O)Nc2cc(C)cc(C)c2)c1C | i | i | i | i | i | i
Cc1ccc2nc3sc(C(=O)N4CCOCC4)c(N)c3cc2c1 | i | i | 100 | i | i | i
